Data published in PubChem BioAssay (EPA / NIEHS).
Active and inactive are the calls of the source. How the source made its calls: active means hit-call score of the fitted dose curve at least 0.9, where 1 is the maximum; inactive means score below 0.9.

How the values were obtained:
[1] = molecular target: CCAAT/enhancer-binding protein beta (Homo sapiens) (UniProt P17676); experiment: ATG_C_EBP_CIS: Attagene CIS-FACTORIAL HepG2 Assay for human CCAAT/Enhancer Binding Protein (C/EBP) beta (AID 2282927); settings: HepG2 Attagene cis-factorial transcription factor reporter; actives raise or lower the signal
CCAAT/enhancer-binding protein beta (Homo sapiens), sequence (P17676 whole entry, looked up): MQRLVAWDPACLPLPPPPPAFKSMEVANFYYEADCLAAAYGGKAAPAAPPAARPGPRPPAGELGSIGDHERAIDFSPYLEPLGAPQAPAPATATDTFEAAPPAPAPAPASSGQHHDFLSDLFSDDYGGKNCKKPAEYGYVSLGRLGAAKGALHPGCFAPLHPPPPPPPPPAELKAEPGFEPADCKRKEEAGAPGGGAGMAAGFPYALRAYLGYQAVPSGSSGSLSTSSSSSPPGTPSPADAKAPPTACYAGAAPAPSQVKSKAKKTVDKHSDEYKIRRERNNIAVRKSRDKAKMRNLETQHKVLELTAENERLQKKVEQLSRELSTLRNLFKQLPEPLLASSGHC
In short: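 HepG2 transiently transfected with multiplexed reporter units under cis-regulatory promoters reporting endogenous C/EBPb activity. After 24 h exposure, reporter mRNA assayed by RT-PCR, fluorescent labelling, HpaI digestion and capillary electrophoresis; bidirectional fitting versus DMSO.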

[2] = ATG_CMV_CIS: Attagene CIS-FACTORIAL HepG2 Assay for human CMV (Internal Marker) (AID 2282928); settings: HepG2 CMV promoter reporter, transcription factor profiling; actives raise or lower the signal;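 further: endpoint acts as a background internal control marker rather than a target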
In short: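 After transient transfection of HepG2 with reporter transcription units driven by cis-regulatory promoters, cells receive test chemical for 24 h. Labeled reporter amplicons, digested with HpaI, are sized and quantified by capillary electrophoresis against DMSO.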

[3] = ATG_DR4_LXR_CIS: Attagene CIS-FACTORIAL HepG2 Assay for human Liver X Receptor (LXR), DR4 submotif (AID 2282929); settings: HepG2 Attagene DR4 cis-reporter, mRNA transcription; actives raise or lower the signal
In short: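 Readout: reporter transcript fluorescence after RT-PCR and capillary electrophoresis, fitted bidirectionally against DMSO controls. Human HepG2 liver cells carried transiently transfected multiplexed reporter constructs; endogenous transcription factor activity measured 24 h post-dosing.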

[4] = molecular target: Aryl hydrocarbon receptor (Homo sapiens) (UniProt P35869); experiment: ATG_Ahr_CIS: Attagene CIS-FACTORIAL HepG2 Assay for human Aryl Hydrocarbon Receptor (Ahr) (AID 2282930); settings: HepG2 AhR cis-factorial reporter transcription; actives raise or lower the signal
Aryl hydrocarbon receptor (Homo sapiens), sequence (P35869 whole entry, looked up): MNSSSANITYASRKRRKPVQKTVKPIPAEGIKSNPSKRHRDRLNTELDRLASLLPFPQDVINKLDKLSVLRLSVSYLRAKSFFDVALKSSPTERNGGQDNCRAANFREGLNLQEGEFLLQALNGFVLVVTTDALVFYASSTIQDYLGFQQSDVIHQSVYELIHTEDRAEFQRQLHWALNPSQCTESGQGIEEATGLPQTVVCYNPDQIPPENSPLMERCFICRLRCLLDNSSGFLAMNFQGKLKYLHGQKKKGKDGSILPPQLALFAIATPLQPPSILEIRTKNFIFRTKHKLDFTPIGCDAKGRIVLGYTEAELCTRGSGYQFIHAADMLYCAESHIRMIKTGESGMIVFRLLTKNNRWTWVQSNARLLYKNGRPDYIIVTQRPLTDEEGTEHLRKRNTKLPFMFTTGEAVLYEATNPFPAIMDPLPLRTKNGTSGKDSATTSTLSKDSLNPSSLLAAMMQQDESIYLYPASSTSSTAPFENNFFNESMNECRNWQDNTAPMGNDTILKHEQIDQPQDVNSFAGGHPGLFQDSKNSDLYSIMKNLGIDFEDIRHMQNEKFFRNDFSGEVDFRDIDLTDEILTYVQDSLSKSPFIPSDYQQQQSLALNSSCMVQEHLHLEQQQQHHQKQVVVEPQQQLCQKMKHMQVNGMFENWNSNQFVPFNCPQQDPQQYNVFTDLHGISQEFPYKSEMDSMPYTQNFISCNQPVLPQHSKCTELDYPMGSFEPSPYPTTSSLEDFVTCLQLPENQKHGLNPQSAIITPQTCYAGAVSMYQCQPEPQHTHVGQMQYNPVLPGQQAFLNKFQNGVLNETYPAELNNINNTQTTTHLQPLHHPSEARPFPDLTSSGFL
In short: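 HepG2 cells transiently transfected with cis-element-driven multiplexed reporter units; endogenous AhR activity read as reporter mRNA 24 h after dosing, via RT-PCR, 6-FAM labelling, HpaI digestion and capillary electrophoresis. Bidirectional fit relative to DMSO.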

[5] = ATG_AP_1_CIS: Attagene CIS-FACTORIAL HepG2 Assay for human Activator Protein 1 (AP-1) (AID 2282931); settings: HepG2 Attagene cis-factorial AP-1 reporter mRNA; actives raise or lower the signal
In short: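 Reporter transcripts were measured 24 h after dosing by RT-PCR and capillary electrophoresis of fluorescent fragments. Cells: HepG2 carrying transfected cis-regulated reporter constructs reading endogenous factor activity. Gain or loss fitted against DMSO.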

[6] = ATG_AP_2_CIS: Attagene CIS-FACTORIAL HepG2 Assay for human Activator Protein 2 (AP-2) (AID 2282932); settings: HepG2 AP-2 cis-reporter, Attagene transcription factor profiling; actives raise or lower the signal
In short: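 HepG2 cells transiently transfected with cis-element reporter units and exposed for 24 h. Reporter mRNA measured by RT-PCR, FAM labelling, HpaI digestion and capillary electrophoresis. Changes in either direction fitted relative to DMSO.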

[7] = ATG_BRE_CIS: Attagene CIS-FACTORIAL HepG2 Assay for human Bone Morphogenetic Protein (BMP) Response Element (BRE) (AID 2282933); settings: HepG2 BMP response element reporter, Attagene transcription factor profiling; actives raise or lower the signal
In short: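 Read-out: reporter mRNA induction quantified by RT-PCR and capillary electrophoresis after 24 h chemical exposure of transfected HepG2 cells. Endogenous factor activity on the BMP response element; gain or loss fitted against DMSO baseline.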

[8] = molecular target: Transcription factor E2F1 (Homo sapiens) (UniProt Q01094); experiment: ATG_E2F_CIS: Attagene CIS-FACTORIAL HepG2 Assay for human E2F Transcription Factor 1 (AID 2282935); settings: HepG2 Attagene cis-reporter, E2F reporter RNA transcripts; actives raise or lower the signal
Transcription factor E2F1 (Homo sapiens), sequence (Q01094 whole entry, looked up): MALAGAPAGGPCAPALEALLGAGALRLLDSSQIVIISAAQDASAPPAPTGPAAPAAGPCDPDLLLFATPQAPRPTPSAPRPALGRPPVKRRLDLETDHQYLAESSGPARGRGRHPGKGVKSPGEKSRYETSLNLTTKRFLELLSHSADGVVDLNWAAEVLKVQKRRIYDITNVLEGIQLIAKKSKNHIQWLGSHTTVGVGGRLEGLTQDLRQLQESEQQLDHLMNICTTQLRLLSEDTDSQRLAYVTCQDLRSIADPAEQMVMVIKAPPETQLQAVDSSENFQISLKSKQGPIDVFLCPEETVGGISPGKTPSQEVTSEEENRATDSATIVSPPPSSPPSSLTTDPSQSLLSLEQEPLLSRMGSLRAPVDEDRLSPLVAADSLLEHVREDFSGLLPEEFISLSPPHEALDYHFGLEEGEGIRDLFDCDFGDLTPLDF
In short: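 Endogenous E2F1 activity read through cis-promoter reporter units transfected into HepG2. After 24 h compound treatment, reporter mRNA measured by RT-PCR, HpaI digestion and capillary electrophoresis. Bidirectional fit versus DMSO.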

[9] = ATG_E_Box_CIS: Attagene CIS-FACTORIAL HepG2 Assay for human Enhancer Box (E-box) (AID 2282936); settings: HepG2 E-box cis-reporter transcription, actives raise or lower the signal
In short: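 HepG2 cells transiently transfected with multiplexed cis-element reporter units, dosed 24 h; reporter mRNA quantified by RT-PCR, 6-FAM labelling, HpaI digestion and capillary electrophoresis. E-box (USF1) signal fitted bidirectionally vs DMSO.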

[10] = ATG_M_61_CIS: Attagene CIS-FACTORIAL HepG2 Assay for M61 Transcription Factor (Internal Marker) (AID 2282937); settings: HepG2 Attagene CIS-FACTORIAL M61 internal marker reporter; actives raise or lower the signal
In short: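 Readout: fluorescent reporter mRNA fragments resolved by capillary electrophoresis after RT-PCR. Transiently transfected human HepG2 cells carried MRTU constructs reporting endogenous TF activity; 24 h chemical exposure; gain or loss of signal fitted relative to DMSO.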

[11] = ATG_EGR_CIS: Attagene CIS-FACTORIAL HepG2 Assay for human Early Growth Response 1 (EGR1) (AID 2282938); settings: HepG2 Attagene CIS-FACTORIAL EGR reporter mRNA; actives raise or lower the signal
In short: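 Read-out: fluorescent reporter-mRNA fragments resolved by capillary electrophoresis after RT-PCR, 24 h post-dose in transiently transfected HepG2. Endogenous transcription-factor activity reported via cis-element-regulated reporter units; gain or loss fitted relative to DMSO.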

[12] = ATG_M_19_CIS: Attagene CIS-FACTORIAL HepG2 Assay for M19 Transcription Factor (Internal Marker) (AID 2282939); settings: HepG2 Attagene CIS-FACTORIAL M19 internal marker reporter; actives raise or lower the signal
In short: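 Readout: fluorescent reporter-transcript fragments by capillary electrophoresis after RT-PCR. Human HepG2 liver cells carried transfected MRTU constructs reporting endogenous transcription-factor activity; exposure 24 h. Gain or loss of signal fitted relative to DMSO.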

[13] = ATG_ERE_CIS: Attagene CIS-FACTORIAL HepG2 Assay for Estrogen Response Element (ERE) (AID 2282940); settings: HepG2 ERE cis-reporter, Attagene RNA transcript; actives raise or lower the signal
In short: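 Readout: reporter mRNA induction by RT-PCR, FAM-labelled primer extension, HpaI digestion and capillary electrophoresis, 24 h after dosing transfected HepG2 cells. Endogenous transcription factors act on cis-element-regulated reporters. Gain or loss fitted against DMSO.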

[14] = molecular target: Hepatocyte nuclear factor 3-beta (Homo sapiens) (UniProt Q9Y261); experiment: ATG_FoxA2_CIS: Attagene CIS-FACTORIAL HepG2 Assay for human Forkhead box A2 (FOXA2) (AID 2282942); settings: HepG2 cis-reporter transcription factor activity, 24 h; actives raise or lower the signal
Hepatocyte nuclear factor 3-beta (Homo sapiens), sequence (Q9Y261 whole entry, looked up): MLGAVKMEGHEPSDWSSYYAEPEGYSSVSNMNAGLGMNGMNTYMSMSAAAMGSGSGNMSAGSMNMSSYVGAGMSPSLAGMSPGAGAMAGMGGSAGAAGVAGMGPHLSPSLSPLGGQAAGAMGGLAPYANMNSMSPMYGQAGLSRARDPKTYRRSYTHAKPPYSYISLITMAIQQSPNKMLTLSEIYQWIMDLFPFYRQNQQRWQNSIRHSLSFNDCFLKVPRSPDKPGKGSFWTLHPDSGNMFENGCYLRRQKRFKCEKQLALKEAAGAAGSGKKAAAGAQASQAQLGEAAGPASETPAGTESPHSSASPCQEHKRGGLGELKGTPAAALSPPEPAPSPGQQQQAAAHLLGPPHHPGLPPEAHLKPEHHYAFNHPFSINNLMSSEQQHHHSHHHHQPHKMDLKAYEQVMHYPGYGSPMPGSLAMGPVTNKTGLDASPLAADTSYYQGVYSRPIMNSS
In short: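 Readout: fluorescent reporter transcripts resolved by capillary electrophoresis after RT-PCR. Transiently transfected HepG2, 24 h compound exposure, endogenous TF activity at cis promoter elements. Gain or loss of signal fitted relative to DMSO.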

[15] = ATG_FoxO_CIS: Attagene CIS-FACTORIAL HepG2 Assay for human Forkhead box O (FoxO) (AID 2282943); settings: HepG2 Attagene cis-reporter, FoxO element, mRNA; actives raise or lower the signal
In short: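 HepG2 cells transiently transfected with cis-element-driven reporter units report endogenous FoxO activity. After 24 h chemical exposure, reporter mRNA quantified by RT-PCR, fluorescent labeling, HpaI digestion and capillary electrophoresis; bidirectional fit versus DMSO.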

[16] = ATG_GLI_CIS: Attagene CIS-FACTORIAL HepG2 Assay for human Zinc Finger Protein GLI1 (AID 2282945); settings: HepG2, Attagene cis-factorial reporter mRNA, GLI element; actives raise or lower the signal
In short: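 Transiently transfected HepG2 cells report endogenous transcription factor activity via cis-element-driven reporter units. After 24 h compound exposure, reporter mRNA was measured by RT-PCR with capillary electrophoresis; bidirectional fitting against DMSO baseline.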

[17] = molecular target: Bile acid receptor (Homo sapiens) (UniProt Q96RI1); experiment: ATG_IR1_CIS: Attagene CIS-FACTORIAL HepG2 Assay for human Nuclear Receptor Subfamily 1 Group H Member 4 (NR1H4), IR1 submotif (AID 2282946); settings: IR1 reporter transcription, actives raise or lower the signal
Bile acid receptor (Homo sapiens), sequence (Q96RI1 whole entry, looked up): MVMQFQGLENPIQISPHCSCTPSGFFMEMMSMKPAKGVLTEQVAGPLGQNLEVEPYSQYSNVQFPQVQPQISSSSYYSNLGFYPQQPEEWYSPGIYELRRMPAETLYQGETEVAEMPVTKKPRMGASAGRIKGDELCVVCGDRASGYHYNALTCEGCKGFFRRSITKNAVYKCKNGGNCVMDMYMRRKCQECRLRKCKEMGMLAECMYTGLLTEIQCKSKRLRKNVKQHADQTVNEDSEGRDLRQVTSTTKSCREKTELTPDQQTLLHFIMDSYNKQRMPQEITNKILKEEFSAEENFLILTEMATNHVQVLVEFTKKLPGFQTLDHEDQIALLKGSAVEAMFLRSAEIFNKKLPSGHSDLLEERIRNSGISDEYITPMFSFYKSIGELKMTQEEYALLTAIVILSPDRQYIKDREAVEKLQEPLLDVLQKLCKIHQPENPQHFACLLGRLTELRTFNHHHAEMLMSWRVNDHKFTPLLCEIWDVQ
In short: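 HepG2 cells transiently transfected with multiple cis-promoter-driven reporter units to measure endogenous transcription factor activity; 24 h exposure. Reporter mRNA read by RT-PCR, FAM labelling, HpaI digestion and capillary electrophoresis. Bidirectional fit versus DMSO.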

[18] = molecular target: Retinoic acid receptor alpha (Homo sapiens) (UniProt P10276); experiment: ATG_DR5_RAR_CIS: Attagene CIS-FACTORIAL HepG2 Assay for human Retinoic Acid Receptor Alpha (RARE), DR5 submotif (AID 2282934); settings: HepG2 Attagene cis-factorial RARE DR5 reporter, mRNA; actives raise or lower the signal
Retinoic acid receptor alpha (Homo sapiens), sequence (P10276 whole entry, looked up): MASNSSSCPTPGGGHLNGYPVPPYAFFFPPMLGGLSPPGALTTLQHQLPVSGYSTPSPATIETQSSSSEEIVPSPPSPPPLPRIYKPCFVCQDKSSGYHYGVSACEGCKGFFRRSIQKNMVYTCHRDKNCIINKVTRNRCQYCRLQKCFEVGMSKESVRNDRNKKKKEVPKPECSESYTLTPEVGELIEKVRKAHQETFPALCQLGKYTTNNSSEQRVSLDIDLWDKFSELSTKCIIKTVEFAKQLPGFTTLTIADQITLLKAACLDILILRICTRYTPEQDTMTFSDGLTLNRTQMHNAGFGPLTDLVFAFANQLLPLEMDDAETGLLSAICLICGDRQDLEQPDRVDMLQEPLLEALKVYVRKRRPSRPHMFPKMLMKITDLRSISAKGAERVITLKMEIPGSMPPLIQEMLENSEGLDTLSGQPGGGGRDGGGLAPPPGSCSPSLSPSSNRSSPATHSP
In short: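 HepG2 cells transiently transfected with multiplexed reporter units; DR5 cis-element drives reporter through endogenous transcription factors. After 24 h dosing, reporter mRNA quantified by RT-PCR, fluorescent labeling, HpaI digestion and capillary electrophoresis; bidirectional fitting versus DMSO.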

[19] = ATG_Ets_CIS: Attagene CIS-FACTORIAL HepG2 Assay for human Erythroblast Transformation Specific (ETS) (AID 2282941); settings: HepG2 ETS cis-reporter transcription, actives raise or lower the signal
In short: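 Human HepG2 hepatoma cells were transiently transfected with promoter-driven reporter constructs and treated for 24 hours. Reporter transcripts were quantified by RT-PCR with fluorescent primer extension; bidirectional curve fitting used DMSO as reference.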

[20] = ATG_GATA_CIS: Attagene CIS-FACTORIAL HepG2 Assay for human GATA Binding Protein (AID 2282944); settings: HepG2 GATA cis-element reporter, Attagene multiplex mRNA; actives raise or lower the signal
In short: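 Read-out: fluorescent reporter mRNA fragments resolved by capillary electrophoresis after RT-PCR. Human liver HepG2 cells carried transiently transfected cis-regulated reporter constructs; chemicals incubated 24 h; gain or loss of signal fitted relative to DMSO.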

Measured: AC50

Clc1ccc(COC(Cn2ccnc2)c2ccc(Cl)cc2Cl)cc1 (stereo not drawn)
active: [3] 4.8 µM
not listed: [18] | [19] | [20]
inactive: all other assays above

Cn1sc(Cl)cc1=O
active: [4] 67.3 µM
not listed: [12] | [13] | [19] | [20]
inactive: all other assays above

Nc1ccc(Cl)cc1C(=O)c1ccccc1
active: [3] 49.5 µM | [11] 26.3 µM
not listed: [18]
inactive: all other assays above

CCC[CH2][Sn]([CH2]CCC)([CH2]CCC)[O]C(=O)c1ccccc1
active: [1] 0.0581 µM | [7] 0.218 µM | [13] 0.0334 µM
not listed: [17] | [18]
inactive: all other assays above

CC1CN1P(=O)(N1CC1C)N1CC1C (stereo not drawn)
not listed: [17] | [18]
inactive: all other assays above

CCC(C)(C)c1ccc(O)c(C(C)(C)CC)c1
active: [2] 11.1 µM | [3] 4.91 µM | [5] 12.8 µM | [17] 5.81 µM
not listed: [18] | [20]
inactive: all other assays above

CC(Br)C(=O)O (stereo not drawn)
not listed: [14] | [17] | [18]
inactive: all other assays above
